The text below walks through data of PubChem BioAssay.

Assay [1] can be described thus: compounds binding Alexa647 anti-His antibody – biochemical, small-molecule microarray, 635 nm fluorescence, artefact control for SMM control protein annotation, primary screen (AID 1128).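 Note: score merges feature fluorescence with signal-to-noise for each printed compound spot.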 The settings on record: higher = more signal.
Assay [2] relates to Human papillomavirus type 1a E7 protein (residues 1-88). The assay can be described thus: HPV1a E7 small-molecule binders, primary screen, biochemical, small-molecule microarray, residues 1-88, 635 nm (AID 1129). The following applies: small-molecule microarray binding, fluorescence 635 nm; higher = more signal.
The target of assay [3] is Focal adhesion kinase 1 (Homo sapiens) (UniProt Q05397). The assay can be described thus: PTK2 protein binding on printed compound slides – biochemical, small-molecule microarray, 635/667 nm fluorescence, BSA, DTT, primary screen (AID 1130).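 Note: composite of spot emission at 667 nm and signal to noise over triplicate slides.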 The following applies: 635 nm fluorescence, higher = more signal.
Focal adhesion kinase 1 (Homo sapiens), sequence (Q05397 whole entry, looked up): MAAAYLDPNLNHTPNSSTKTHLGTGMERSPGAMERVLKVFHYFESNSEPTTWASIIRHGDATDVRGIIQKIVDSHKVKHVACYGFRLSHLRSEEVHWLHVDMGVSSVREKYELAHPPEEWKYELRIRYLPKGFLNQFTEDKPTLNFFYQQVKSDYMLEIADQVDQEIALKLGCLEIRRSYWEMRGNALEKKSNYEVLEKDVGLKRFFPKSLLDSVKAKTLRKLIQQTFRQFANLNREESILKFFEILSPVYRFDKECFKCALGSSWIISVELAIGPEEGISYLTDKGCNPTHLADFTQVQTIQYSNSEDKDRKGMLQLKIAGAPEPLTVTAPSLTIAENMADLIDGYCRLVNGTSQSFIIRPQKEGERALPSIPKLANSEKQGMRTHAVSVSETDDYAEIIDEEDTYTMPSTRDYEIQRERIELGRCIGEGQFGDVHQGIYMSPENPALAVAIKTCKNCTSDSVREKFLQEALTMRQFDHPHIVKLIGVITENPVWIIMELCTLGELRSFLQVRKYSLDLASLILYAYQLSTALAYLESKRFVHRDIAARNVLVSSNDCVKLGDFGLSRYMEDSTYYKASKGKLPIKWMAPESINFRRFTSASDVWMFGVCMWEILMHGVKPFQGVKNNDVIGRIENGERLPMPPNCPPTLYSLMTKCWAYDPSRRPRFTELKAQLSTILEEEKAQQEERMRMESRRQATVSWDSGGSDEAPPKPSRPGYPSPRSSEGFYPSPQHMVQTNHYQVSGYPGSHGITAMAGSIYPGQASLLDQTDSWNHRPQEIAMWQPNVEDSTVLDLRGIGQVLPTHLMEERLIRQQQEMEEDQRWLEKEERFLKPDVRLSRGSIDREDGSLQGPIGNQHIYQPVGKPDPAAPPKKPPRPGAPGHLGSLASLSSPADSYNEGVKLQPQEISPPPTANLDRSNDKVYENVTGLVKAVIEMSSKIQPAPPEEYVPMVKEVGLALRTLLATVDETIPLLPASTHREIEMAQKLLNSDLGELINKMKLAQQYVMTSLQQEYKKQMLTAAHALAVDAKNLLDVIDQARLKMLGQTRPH
Assay [4] concerns Fibrinogen (Alexa647-labelled). The experiment in a line: Alexa647-fibrinogen binding to printed small molecules – biochemical, small-molecule microarray, 635/667 nm fluorescence, artefact control for SMM control-protein annotation, profiling panel (AID 1131).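 Note: z-score merges 667 nm fluorescence with per-spot signal-to-noise over triplicate slides.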 The following applies: fibrinogen-A647 binding fluorescence, higher = more signal.
The target in assay [5] is Follistatin (Homo sapiens) (UniProt P19883). The assay can be described thus: FST protein binding to printed compounds – biochemical, small-molecule microarray, 635/667 nm fluorescence, primary screen (AID 1132). The following applies: 635 nm fluorescence, higher = more signal.
Follistatin (Homo sapiens), sequence (P19883 whole entry, looked up): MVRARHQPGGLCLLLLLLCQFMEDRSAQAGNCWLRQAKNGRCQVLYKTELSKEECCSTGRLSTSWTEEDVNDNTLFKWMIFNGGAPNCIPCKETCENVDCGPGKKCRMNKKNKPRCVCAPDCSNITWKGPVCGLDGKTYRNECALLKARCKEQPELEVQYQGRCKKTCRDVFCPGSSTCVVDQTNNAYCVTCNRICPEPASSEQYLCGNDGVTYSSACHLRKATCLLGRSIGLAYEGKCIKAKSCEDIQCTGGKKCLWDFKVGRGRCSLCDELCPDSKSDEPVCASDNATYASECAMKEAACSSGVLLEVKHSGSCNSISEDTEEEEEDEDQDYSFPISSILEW
Assay [6] addresses Fibroblast growth factor 2 (Homo sapiens) (UniProt P09038). The experiment in a line: basic fibroblast growth factor binding to printed compounds – biochemical, small-molecule microarray, 635/667 nm fluorescence, primary screen (AID 1133). The settings on record: FGF2, fluorescence 635/667, higher = more signal.
Assay [7] is described as follows: JC-1 mitochondrial potential readout, lung cancer cells – cell-based, A549, JC-1 fluorescence, basal, 24 h, 100 nL, profiling panel (AID 1138).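 Note: A549 lung adenocarcinoma cells under basal conditions with no added stimulus; test concentration not given here.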 The settings on record: higher = more signal.
Another assay concerns Lefty1. The assay can be described thus: Lefty1 protein binding to printed compounds – biochemical, small-molecule microarray, 635/667 nm fluorescence, primary screen (AID 1139). The following applies: fluorescence 635/667, higher = more signal.
For assay [8], the system named is wheat germ agglutinin (Triticum aestivum), Alexa647-labelled. The experiment in a line: Alexa647-WGA lectin binding to printed small molecules – biochemical, small-molecule microarray, 635/667 nm fluorescence, artefact control for SMM control-protein annotation, profiling panel (AID 1140).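 Note: score merges 667 nm feature emission with signal to noise over triplicate slides.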 The settings on record: WGA-A647 binding, 635 nm fluorescence, higher = more signal.

Assay [9] has as its target Luciferin 4-monooxygenase (Photinus pyralis) (UniProt P08659). The assay can be described thus: inhibition of purified Photinus pyralis luciferase – biochemical, luminescence, purified enzyme, 2006 set, primary screen (AID 1141).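 Note: cell-free assay with purified firefly luciferase at 100 ng per well in PBS; test concentration not given here.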 The settings on record: purified firefly luciferase, SteadyGlo luminescence, 30 min; higher = more signal, called active from +8 up or from −8 down.

The subject of assay [10] is Wnt5a (protein binding on small-molecule microarray). The experiment in a line: small molecules binding Wnt5a protein – biophysical, small-molecule microarray, 635/667 nm fluorescence, primary screen (AID 1142).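 Note: fluorescence read at 667 nm with signal to noise per printed feature.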 The settings on record: 635 nm fluorescence, higher = more signal.
Assay [11] can be described thus: ATP-based viability of Huh7 replicon cells – cell-based, CellTiter-Glo luminescence, basal, 48 h, cytotoxicity control for HCV replication inhibitor project, primary screen (AID 1143).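 Note: Huh7 hepatoma cells carrying a hepatitis C replication reporter with no stimulus; test concentration not given here.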 The settings on record: higher = more signal, called active from +8 up or from −8 down. (Replicon systems follow genome replication, usually without infectious particles.)
The nature of assay [12]: Pseudomonas biofilm growth suppression – PAO1 strain, BacTiter-Glo luminescence, LB-PBS, primary screen (AID 1144). The settings on record: P. aeruginosa PAO1 biofilm, 12 h, higher = more signal.
The nature of assay [13]: basal CRE-LacZ reporter activity in PC12 – cell-based, unstimulated, primary screen (AID 1145). The settings on record: no forskolin, luminescence, 4.5 h, higher = more signal, called active from +8 up or from −8 down.
Assay [14] is described as follows: forskolin-driven CRE-LacZ activity in PC12 – cell-based, CRE-LacZ reporter, forskolin-stimulated, primary screen (AID 1146).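 Note: PC12 cells with 6xCRE LacZ reporter stimulated by forskolin 10 µM; beta-galactosidase reporter signal reflecting CREB driven transcription.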 The following applies: luminescence, 4.5 h, higher = more signal, called active from +8 up or from −8 down.
Assay [15] has as its target Streptavidin (Streptomyces avidinii) (UniProt P22629). The experiment in a line: compounds binding control protein streptavidin – biophysical, small-molecule microarray, 635/667 nm fluorescence, artefact control for SMM compound annotation, primary screen (AID 1147).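 Note: signal reflects streptavidin binding to arrayed compounds as a control protein.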 The settings on record: higher = more signal.
Assay [16] can be described thus: probe aInhba binding on compound microarray – biochemical, small-molecule microarray, 635/667 nm fluorescence, primary screen (AID 1148).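 Note: score merges 667nm spot fluorescence with signal-to-noise for antibody binding to printed compounds.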 The following applies: higher = more signal.
Assay [17] addresses Torsin-1A (Homo sapiens) (UniProt O14656). The experiment in a line: TOR1A wild-type binding on microarray – cell lysate, small-molecule microarray, lysate, 635/667 nm, primary screen (AID 1149). The following applies: COS7 hTOR1A-WT lysate, 635 nm fluorescence, higher = more signal.
Assay [18] shares this target. The assay can be described thus: torsin A mutant lysate binding on microarrays – cell lysate, small-molecule microarray, COS7 lysate, 635/667 nm fluorescence, primary screen (AID 1150).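 Note: score pools 667 nm emission and signal to noise measuring lysate protein binding.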 The settings on record: COS7 hTOR1A mutant lysate, 635 nm fluorescence, higher = more signal.
Assay [19] deals with Sonic hedgehog protein (Shh). The assay can be described thus: Sonic hedgehog microarray binding compounds – biochemical, small-molecule microarray, 635/667 nm fluorescence, primary screen (AID 1151).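 Note: Shh protein binding to compounds spotted on small-molecule microarray slides; score combines spot fluorescence intensity with signal-to-noise across triplicate slides.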 The following applies: 635 nm fluorescence, higher = more signal.

Active and inactive are the calls of the source. Unless noted, the rule behind the calls is not given here.

Streptavidin (Streptomyces avidinii), sequence (P22629 whole entry, looked up): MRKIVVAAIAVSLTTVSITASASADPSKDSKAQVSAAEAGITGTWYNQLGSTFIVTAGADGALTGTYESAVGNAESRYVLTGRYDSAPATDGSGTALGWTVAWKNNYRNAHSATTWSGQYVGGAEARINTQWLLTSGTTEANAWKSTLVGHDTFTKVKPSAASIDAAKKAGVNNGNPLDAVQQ
Fibroblast growth factor 2 (Homo sapiens), sequence (P09038 whole entry, looked up): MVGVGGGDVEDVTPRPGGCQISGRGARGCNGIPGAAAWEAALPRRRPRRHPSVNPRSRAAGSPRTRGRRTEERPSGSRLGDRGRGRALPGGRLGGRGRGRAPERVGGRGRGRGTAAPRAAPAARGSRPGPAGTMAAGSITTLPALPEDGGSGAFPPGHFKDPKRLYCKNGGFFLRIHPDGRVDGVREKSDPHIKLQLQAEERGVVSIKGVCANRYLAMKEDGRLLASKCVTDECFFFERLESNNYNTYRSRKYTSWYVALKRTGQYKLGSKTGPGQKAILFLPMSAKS
Luciferin 4-monooxygenase (Photinus pyralis), sequence (P08659 whole entry, looked up): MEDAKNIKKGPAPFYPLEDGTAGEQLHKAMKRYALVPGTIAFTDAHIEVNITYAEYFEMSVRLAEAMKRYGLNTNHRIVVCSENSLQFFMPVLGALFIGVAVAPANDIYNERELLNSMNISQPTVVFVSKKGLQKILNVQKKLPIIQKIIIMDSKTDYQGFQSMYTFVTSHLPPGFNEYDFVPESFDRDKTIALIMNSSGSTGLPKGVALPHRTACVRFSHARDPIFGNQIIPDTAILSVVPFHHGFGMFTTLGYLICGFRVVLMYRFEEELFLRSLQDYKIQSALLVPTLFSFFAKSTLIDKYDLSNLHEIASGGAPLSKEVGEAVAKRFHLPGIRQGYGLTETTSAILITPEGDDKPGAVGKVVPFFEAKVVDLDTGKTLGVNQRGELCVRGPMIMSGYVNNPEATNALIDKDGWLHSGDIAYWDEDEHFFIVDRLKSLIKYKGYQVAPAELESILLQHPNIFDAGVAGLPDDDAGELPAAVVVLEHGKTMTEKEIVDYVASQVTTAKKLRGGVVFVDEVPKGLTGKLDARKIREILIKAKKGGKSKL
Torsin-1A (Homo sapiens), sequence (O14656 whole entry, looked up): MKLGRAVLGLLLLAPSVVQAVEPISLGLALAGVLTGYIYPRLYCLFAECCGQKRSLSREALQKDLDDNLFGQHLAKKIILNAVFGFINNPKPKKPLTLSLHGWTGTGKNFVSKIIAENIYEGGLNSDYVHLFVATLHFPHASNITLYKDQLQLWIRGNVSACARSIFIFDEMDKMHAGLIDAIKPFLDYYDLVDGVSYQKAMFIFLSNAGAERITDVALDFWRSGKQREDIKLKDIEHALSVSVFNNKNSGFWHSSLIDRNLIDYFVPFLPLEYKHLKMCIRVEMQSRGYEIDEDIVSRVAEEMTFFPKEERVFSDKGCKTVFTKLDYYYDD

In the case of `COC(=O)[C@]1(CCC(=O)OC(C)(C)C)N=C(c2ccc(OCCCO)cc2)O[C@@H]1c1ccccc1CN=[N+]=[N-]`, the composite z-score was 0.0121 in assay [1]; 1.06 in assay [2]; 0.348 in [3]; 0.666 in [4]; 1.13 in [5]; 0.283 in assay [6]. Further, the composite z-score in the assay with Lefty1 was -0.477; in assay [8], 0.095; in [10], 0.714; in [15], 0.0874; in assay [16], 0.24; with Torsin-1A (Homo sapiens) [17] it was -0.351. For the same molecule, the composite z-score is -0.0282 with Torsin-1A (Homo sapiens) [18] and 0.712 in assay [19]. Also, the z-score in [7] was -0.208; in assay [9], -0.76 (inactive); in [11], -4.56 (inactive); in assay [12], 0.283 (inactive); in assay [13], 1.77 (inactive); in [14], -0.955 (inactive).

For the molecule `COC(=O)c1c(CC[C@@H](CO)NC(=O)NCCn2cc(C3(O)CCCC3)nn2)oc(C(C)=O)c1C(=O)OC`, the composite z-score in [1] is 0.828; in assay [2], 0.0881; in assay [3] it was 0.182; in [4], 0.292; in assay [5], -0.273; in assay [6], 0.247. Besides, the composite z-score with Lefty1 is 0.199; in [8] it was 0.128; in assay [10], -0.344; in [15], 0.102; in assay [16], -0.203; with Torsin-1A (Homo sapiens) [17] it was -0.0395. The values for the composite z-score (in the assay with Torsin-1A (Homo sapiens) [18]; in [19]) were 0.105 and -0.303, respectively. In addition, the z-score was -0.415 in [7]; 0.7 (inactive) in assay [9]; -0.177 (inactive) in [11]; 0.699 (inactive) in assay [12]; 0.978 (inactive) in [13]; -0.194 (inactive) in [14].

`CCOC(=O)[C@H]1C/C=C/C[C@H](C(=O)OCC)C(=O)O[C@H]2[C@@H](OC)O[C@H](CO)[C@@H](OC(=O)c3c(OC)cccc3OC)[C@@H]2OC1=O`: the composite z-score came out at 0.0181 in [1]; 1.12 in assay [2]; 0.523 in [3]; 0.661 in assay [4]; 0.706 in [5]; 0.418 in assay [6]. Further, the composite z-score with Lefty1 was 0.639; in assay [8] it was 0.0697; in assay [10], 0.172; in [15] it was 0.475; in [16], -0.0501; with Torsin-1A (Homo sapiens) [17], 0.292. Besides, the composite z-score is 0.209 with Torsin-1A (Homo sapiens) [18] and 1.44 in assay [19]. The z-score was -0.927 in assay [7]; -0.335 (inactive) in assay [9]; -4.57 (inactive) in [11]; 0.0437 (inactive) in [12]; 0.0816 (inactive) in assay [13]; 1.33 (inactive) in assay [14].

For the molecule `COC(=O)[C@@]1(Cc2ccc(F)cc2)[C@H]2c3cc(C(=O)N(C)C)n(Cc4ccccc4)c3C[C@H]2CN1C(=O)c1ccccc1`, the composite z-score in assay [1] was 1.38; in assay [2], 0.789; in [3], -0.109; in [4] it was 0.91; in [5], 0.787; in assay [6], -0.525. Also, the composite z-score was 0.0954 with Lefty1; 1.16 in assay [8]; 0.198 in [10]; 1.16 in assay [15]; 0.218 in assay [16]; -0.243 in the assay with Torsin-1A (Homo sapiens) [17]. In addition, the composite z-score is 0.099 with Torsin-1A (Homo sapiens) [18] and 0.0292 in [19]. Besides, the z-score is 0.906 in assay [7]; 2.14 (inactive) in assay [9]; -2.67 (inactive) in assay [11]; -0.22 (inactive) in assay [12]; -0.379 (inactive) in assay [13]; 1.42 (inactive) in assay [14].

As for `O=C1C2C=CC(C(O)c3cc(C(F)(F)F)cc(C(F)(F)F)c3)N(n3cnnc3)C2C(=O)N1Cc1ccccc1` (stereo not given), the composite z-score in assay [1] is 0.955; in assay [2] it was -0.269; in assay [3] it was -0.176; in assay [4] it was 0.889; in [5], -0.192; in assay [6] it was -0.794. Also, the composite z-score is -0.264 in the assay on Lefty1; 1.05 in [8]; -0.484 in [10]; 0.0422 in assay [15]; -0.0719 in assay [16]; -0.808 with Torsin-1A (Homo sapiens) [17]. Further, the composite z-score with Torsin-1A (Homo sapiens) [18] is -0.0144; in [19], -0.755. In addition, the z-score in assay [7] is -1.57; in assay [9], 1.46 (inactive); in assay [11] it was -1.34 (inactive); in assay [12] it was -1.12 (inactive); in assay [13] it was 0.089 (inactive); in assay [14] it was 0.753 (inactive).

As to `C=C(COC)/C(=C/C[C@@H](OC(=O)c1ccncc1)c1ccc(CO)o1)c1cc(C(=O)OC)ccc1OC`, the composite z-score in assay [1] was 0.68; in assay [2] it was 1.24; in assay [3], 0.987; in [4], 0.933; in [5], 1.46; in assay [6], 1.92. Further, the composite z-score in the assay with Lefty1 was 1.64; in assay [8] it was 0.707; in assay [10] it was 1.08; in [15] it was 0.207; in assay [16] it was -0.0645; with Torsin-1A (Homo sapiens) [17], 1.1. Further, the composite z-score was determined as 0.756 in the assay with Torsin-1A (Homo sapiens) [18] and 2.17 in assay [19]. The z-score was 0.526 in assay [7]; -1.83 (inactive) in assay [9]; -0.158 (inactive) in assay [11]; -0.985 (inactive) in assay [12]; 0.904 (inactive) in [13]; 1.31 (inactive) in assay [14].

For `COc1ccc([Si](C)(C)[C@H]2[C@H](CC(=O)N3Cc4ccccc4C[C@H]3CO)O[C@@]3(C(=O)N(Cc4cccc(N5CCC5=O)c4)c4ccccc43)[C@@H]2C)cc1`, the composite z-score in assay [1] was 0.322; in assay [2] it was 1.19; in [3], 0.527; in assay [4], 0.135; in [5] it was 1.33; in assay [6], 1.47. Besides, the composite z-score is 1.22 with Lefty1; 0.107 in [8]; 0.512 in [10]; -0.0369 in assay [15]; 0.0183 in [16]; 0.906 with Torsin-1A (Homo sapiens) [17]. Besides, the figures for the composite z-score (in the assay with Torsin-1A (Homo sapiens) [18]; in assay [19]) were 0.838 and 1.74, respectively. Further, the z-score in assay [7] is 0.526; in [9], -0.796 (inactive); in [11], -3.64 (inactive); in assay [12] it was 0.187 (inactive); in [13], 7.57 (inactive); in assay [14] it was -0.86 (inactive).
